Results: the supplement of paper PMC3334620
Over roughly 33,000 sequences, “E-score (-0.5 to 0.5)” has its median near -0.021; the highest 2% begin near 0.32. The entries come from a sample that favours the highest values as a whole.

Molecular target: T1, Zap1 (UniProt P47043)
T1 sequence: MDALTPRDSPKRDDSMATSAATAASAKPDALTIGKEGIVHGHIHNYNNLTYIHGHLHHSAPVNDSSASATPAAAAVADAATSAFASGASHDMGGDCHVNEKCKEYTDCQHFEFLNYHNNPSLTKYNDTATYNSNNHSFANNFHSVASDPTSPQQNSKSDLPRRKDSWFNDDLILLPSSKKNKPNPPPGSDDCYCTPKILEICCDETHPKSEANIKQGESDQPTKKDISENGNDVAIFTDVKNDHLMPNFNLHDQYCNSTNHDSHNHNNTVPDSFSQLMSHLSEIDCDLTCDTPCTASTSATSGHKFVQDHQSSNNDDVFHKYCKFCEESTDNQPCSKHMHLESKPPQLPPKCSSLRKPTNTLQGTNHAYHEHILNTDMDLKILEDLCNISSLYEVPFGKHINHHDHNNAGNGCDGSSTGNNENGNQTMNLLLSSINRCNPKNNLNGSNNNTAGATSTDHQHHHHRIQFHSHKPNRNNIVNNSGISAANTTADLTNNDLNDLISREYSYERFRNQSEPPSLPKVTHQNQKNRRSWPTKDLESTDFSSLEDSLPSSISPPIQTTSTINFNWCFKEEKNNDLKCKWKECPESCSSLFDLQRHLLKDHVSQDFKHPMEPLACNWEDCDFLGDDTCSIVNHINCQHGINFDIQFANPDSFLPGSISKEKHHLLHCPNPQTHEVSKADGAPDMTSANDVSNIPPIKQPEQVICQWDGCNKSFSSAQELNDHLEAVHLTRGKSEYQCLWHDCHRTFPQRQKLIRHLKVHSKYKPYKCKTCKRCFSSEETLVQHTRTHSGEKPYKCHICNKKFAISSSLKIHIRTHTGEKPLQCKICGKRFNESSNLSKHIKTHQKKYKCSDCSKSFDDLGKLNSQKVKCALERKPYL
Test: PBM E-score (8-mer binding enrichment) (E-score (-0.5 to 0.5)); higher = stronger / more preferred TF binding
Details: protein concentration: 200 nM; construct: GST-full length
Procedure, shortened: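 Bound GST-tagged yeast transcription factors, applied at about 100-200 nM to double-stranded universal all-10-mer Agilent arrays, were detected with fluorescent anti-GST. Scans were normalised with masliner. A modified Wilcoxon-Mann-Whitney statistic, the E-score, was assigned to each ungapped eight-base word pooled with its reverse complement by the Universal PBM Analysis Suite.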

Compared with ATTTTCTA, CTATGAGC is lower in “PBM E-score” value: 0.122 for the first, -0.127 for the second.

Compared with CTTCTCCC, ATCCTCAC is higher in “PBM E-score” value: -0.213 for the first, 0.0272 for the second.

Compared with GAAGATGA, GGCGTACC is lower in “PBM E-score” value: 0.0533 for the first, 0.0458 for the second.

First: GGGGTACC
Second: AGGGTACA
The “PBM E-score” value of the first is higher: 0.424 for the first, 0.337 for the second.

First: GGGGTACA
Second: ACGGTACA
The “PBM E-score” value of the first is higher: 0.249 for the first, 0.213 for the second.

First: AGGGTACC
Second: AGGGTACG
The “PBM E-score” value of the first is higher: 0.461 for the first, 0.296 for the second.

Going from AGAGTACT to TGGGTACA, the “PBM E-score” value rises from -0.144 to 0.174.

First: AGCGTACT
Second: AGTGTACC
The “PBM E-score” value of the first is lower: -0.127 for the first, 0.0741 for the second.

Going from AGGGTACT to CGAAGCAA, the “PBM E-score” value falls from 0.441 to -0.00093.

First: CCCCATAG
Second: CAAAACTG
The “PBM E-score” value of the first is higher: 0.201 for the first, 0.0208 for the second.

Compared with CATGGGAG, AAATATAT is higher in “PBM E-score” value: 0.0124 for the first, 0.224 for the second.

Compared with ATCTATCG, GAACAAGC is lower in “PBM E-score” value: -0.167 for the first, -0.175 for the second.

First: CAGCCCAA
Second: AATTCCGT
The “PBM E-score” value of the first is lower: -0.0128 for the first, -0.0101 for the second.

First: ATGGTACA
Second: CGGGTACG
The “PBM E-score” value of the first is higher: 0.08 for the first, 0.0198 for the second.

Compared with CTGGTACC, CGGGTACC is higher in “PBM E-score” value: 0.286 for the first, 0.432 for the second.

First: CGGGTACA
Second: ATGGTACC
The “PBM E-score” value of the first is lower: 0.122 for the first, 0.392 for the second.

Going from ACGCTTGA to CCCCTAGC, the “PBM E-score” value falls from 0.0154 to -0.167.

Going from GGGGCTTA to ACGTCATA, the “PBM E-score” value rises from -0.25 to -0.0571.

Compared with ACCCAGCC, AACTAAGA is higher in “PBM E-score” value: -0.139 for the first, 0.0908 for the second.

Compared with CCTGGGGA, GGGGGTAC is higher in “PBM E-score” value: -0.183 for the first, 0.186 for the second.

First: AGGGGTAC
Second: CAGGGTAA
The “PBM E-score” value of the first is higher: 0.398 for the first, 0.354 for the second.

Compared with CAGGGTGA, GCGGGTAC is lower in “PBM E-score” value: 0.313 for the first, 0.256 for the second.

Compared with AGGGGTAG, CCGGGTAC is higher in “PBM E-score” value: 0.312 for the first, 0.348 for the second.

Compared with CTGGGTAA, CCGGGTAA is higher in “PBM E-score” value: 0.185 for the first, 0.246 for the second.

First: CGGGGTAC
Second: ACGGGTAG
The “PBM E-score” value of the first is higher: 0.316 for the first, 0.255 for the second.

First: AAGGGTAG
Second: AGCCAAGC
The “PBM E-score” value of the first is higher: 0.375 for the first, -0.307 for the second.

Compared with GGGTAGTA, ACTTCAAA is lower in “PBM E-score” value: 0.219 for the first, -0.13 for the second.

Going from GACACACA to GCGGGCGA, the “PBM E-score” value falls from 0.028 to -0.105.

Going from CCCATCTA to ACCTATCC, the “PBM E-score” value rises from -0.0762 to 0.152.

Going from ACAGTAGG to CACGGGGA, the “PBM E-score” value falls from -0.209 to -0.219.

First: GAGGGTGC
Second: AAGGGTGT
The “PBM E-score” value of the first is lower: 0.138 for the first, 0.316 for the second.

First: GAGGGTAC
Second: ATGGGTAA
The “PBM E-score” value of the first is higher: 0.374 for the first, 0.242 for the second.

Compared with AAGGGTAA, CGGGGTAA is lower in “PBM E-score” value: 0.393 for the first, 0.299 for the second.

Compared with GATGGTAC, AAGGGTAT is higher in “PBM E-score” value: 0.199 for the first, 0.421 for the second.

Compared with TGGGGTAA, AGGGGTAT is lower in “PBM E-score” value: 0.347 for the first, 0.258 for the second.

Compared with AGGGGTAA, GGGGGTAA is lower in “PBM E-score” value: 0.272 for the first, -0.0883 for the second.

Going from CTTTCGCC to CGGTTGTC, the “PBM E-score” value rises from -0.179 to 0.279.

Going from CATGTGCA to TTCTTAAA, the “PBM E-score” value falls from 0.0255 to -0.028.

First: ACGTCGTA
Second: CATCAATA
The “PBM E-score” value of the first is lower: -0.287 for the first, 0.0615 for the second.

First: CGTGGCCA
Second: GGCACGTA
The “PBM E-score” value of the first is higher: 0.0519 for the first, -0.273 for the second.

First: ATGGGTAC
Second: AAGGGTAC
The “PBM E-score” value of the first is lower: 0.328 for the first, 0.426 for the second.

First: ATGGGTAG
Second: CAGGGTAG
The “PBM E-score” value of the first is lower: 0.238 for the first, 0.306 for the second.

Compared with TCGGGTAA, ACGGGTAC is lower in “PBM E-score” value: 0.24 for the first, 0.231 for the second.

Going from GAGGGTAA to AAGGGTCC, the “PBM E-score” value rises from 0.264 to 0.274.

First: CTGGGTAC
Second: TAGGGTAA
The “PBM E-score” value of the first is lower: 0.305 for the first, 0.396 for the second.

Going from CAGGGTAC to CAGGGTGC, the “PBM E-score” value falls from 0.437 to 0.0059.

Compared with AGTCAGGC, CACTACGC is lower in “PBM E-score” value: -0.101 for the first, -0.163 for the second.

Going from CGGCTAGA to CCCTGCGA, the “PBM E-score” value rises from -0.178 to 0.0758.

Compared with CCAACTGC, AACACAGT is higher in “PBM E-score” value: -0.165 for the first, -0.00444 for the second.

Compared with AAGCTTTC, GCGTGACC is higher in “PBM E-score” value: 0.0356 for the first, 0.326 for the second.

CCGTGACA and GCGTGACA are the same in “PBM E-score” value: -0.136 for the first, -0.136 for the second.

First: CCGTGACG
Second: CCGTGACC
The “PBM E-score” value of the first is lower: -0.0247 for the first, 0.376 for the second.

First: ACGTGACC
Second: TATACATA
The “PBM E-score” value of the first is higher: 0.249 for the first, 0.106 for the second.

Going from CACTAGAG to ACACTGAA, the “PBM E-score” value rises from 0.0544 to 0.111.

First: GCCAGACA
Second: CGTTACAA
The “PBM E-score” value of the first is lower: 0.0344 for the first, 0.121 for the second.

Compared with CGTTACAC, GGTTACAC is higher in “PBM E-score” value: 0.0157 for the first, 0.403 for the second.

Compared with AGTTACAC, TGTTACAA is higher in “PBM E-score” value: 0.0701 for the first, 0.098 for the second.

Compared with GGTTACAA, GGGCTTAA is lower in “PBM E-score” value: 0.455 for the first, -0.0211 for the second.

First: ACGTGTAT
Second: TATCGACA
The “PBM E-score” value of the first is lower: -0.152 for the first, 0.0537 for the second.

Going from ATTGTGAC to CACATAGC, the “PBM E-score” value falls from 0.159 to -0.136.

Compared with ACGAGAGT, ATCCCTAC is higher in “PBM E-score” value: -0.197 for the first, -0.023 for the second.
